# Assay outcomes: PubChem, National Center for Advancing Translational Sciences (NCATS)
# This is a sample that favours compounds with a hit; in the whole collection about 12% have one here.
# Shiga inhibitor: A qHTS for Small Molecule Inhibitors of Shiga Toxin; Vero cells, Shiga toxin protein synthesis inhibition reporter; inhibition, % at 38.7 µM; 9.2% of 290,000 active; in the data active = inhibition mostly above about 28%, no sharp cut-off; inactive = mostly below about 43%; also: 0% is about no effect
# Sm TGR inh: qHTS Assay for the Inhibitors of Schistosoma Mansoni Peroxiredoxins | Schistosoma mansoni thioredoxin glutathione reductase (TGR), Q962Y6 | purified TGR, DTNB reduction, TNB absorbance 405 nm | Potency, µM (doses to about 114 µM), without a hit: top-dose activity change, negative = inhibition, usual class: inhibitors | 3% of 360,000 active | AID 485364, 2010; active = well fitted inhibition curve with a large enough effect; inconclusive = small, poorly fitted or top-dose-only effect; inactive = no such curve, though single readings can be large or run the other way; also: potency is read from the fitted curve at half-maximal effect; % is scaled to controls: 0 for no effect and ±100 for the full control effect; nearly all actives have a fitted effect of over 60% in size
#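 TGR 20 nM + NADPH 100 uM (dispensed conc.), cpd preinc 15 min RT; start with NADPH (500 uM addition) then DTNB (15 mM addition). Kinetic TNB absorbance, 405 nm filter. Four-parameter Hill fit across titration.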
# Cycloheximide cs: Cycloheximide Counterscreen for Small Molecule Inhibitors of Shiga Toxin | cell reporter, cycloheximide protein synthesis inhibition counterscreen | max response, % | 12% of 300,000 active | AID 2314, 2010; in the data active = max response mostly above about 13%, no sharp cut-off; inactive = mostly below about 14%; also: read at 38.3 µM for the half of the compounds with a filed dose; 0% is about no effect
# FMDV inh: High Throughput Screening for Foot and Mouth Disease Virus Antivirals. FMDV antiviral cell-based qHTS. Potency, µM (titrated, usually from 57.9 µM), for inactives: top-dose activity change, negative = inhibition, actives largely listed as inhibitors. 1.2% of 410,000 active; calls by dose curve; tested in HEK293T cells; also: read-out not given here; potency is read from the fitted curve at half-maximal effect; % is scaled to controls: 0 for no effect and ±100 for the full control effect; nearly all actives have a fitted effect of over 45% in size
# Numbers without * were called inactive; ? = inconclusive; . = not tested or not shown; [ ] = another dose, or the depositor's remark.
SMILES,Shiga inhibitor,Sm TGR inh,Cycloheximide cs,FMDV inh
COc1ccc(S(=O)(=O)NCCS(=O)(=O)N2CCN(c3ccccc3F)CC2)cc1,.,-11%,.,10%
COc1ccc(-c2cc(C3CCN(c4cc(Cl)nc(N)n4)CC3)[nH]n2)cc1,-12,-14%,-2,22µM*
Cc1nn(-c2ccc(N3CCCCC3)nn2)c(C)c1CCC(=O)NCc1ccc(OC(C)C)cc1,.,3%,.,-10%
CCCCC(=O)c1c(O)c2ccccc2oc1=O,-13,-12%,11,11%
Cc1ccc(OCCn2c(-c3ccc(Br)cc3)nc3ccccc3c2=O)cc1C,.,-4%,.,17%
Cc1[nH]c2ccccc2c1C1(O)C(=O)N(Cc2ccccc2)c2ccc(Cl)cc21 (stereo not given),.,-17%,.,?
Cc1cccc2sc(NC(=O)CCNS(=O)(=O)c3cccs3)nc12,-6,7%,1,?
Cc1ccc(S(=O)(=O)N2CCCCC2)cc1NC(=O)COC(=O)C1CC2C=CC1C2 (stereo not given),-13,1%,-2,?
COc1cc(OC)c(OC)cc1/C=C/c1nc2cc3ccccc3cc2c(=O)n1-c1ccccc1Br,.,8%,.,-18%
CCc1cnc2c(c1SCC(=O)c1ccc(OC)cc1)c(=O)n(C)c(=O)n2C,.,2%,.,28µM*
CCOC(=O)c1sc(N=NC2=C(O)CCCC2=O)c(C(=O)OCC)c1C,16,-16%,18*,13%
Cc1cc(Cl)nc(-c2ccccc2)n1,-17,0%,1,-17%
N#C/C(=C\c1ccc(-c2ccc(C(=O)O)cc2)o1)C(=O)Nc1ccccc1C(=O)O,.,-20%,.,-3%
Cc1occc1C(=O)NNC(=O)C1CCCCC1,2,0%,5,-11%
Cc1ccc(C)c(NC(=O)c2cc3ccccc3o2)c1,75*,9%,51*,55%
CN(C)c1ccc(/C=N/n2ncc3ccccc32)cc1,98*,0%,39*,.
COc1ccc(C(=O)NNc2ccccc2)cc1,13,-25%,15,-7%
CCOCC(=O)Nc1ccc(Br)c(C)c1,76*,.,32*,29%
COc1cccc(C(=O)Nc2ccc(NC(=O)c3ccco3)c(Cl)c2)c1,64*,4%,30*,14%
Nc1ccc2nc(SCC(=O)N3CCN(c4ccccc4)CC3)sc2c1,-11,-1%,3,?
Cc1ccc2nc(-c3ccccc3)cn2c1,-13,-1%,1,1.8µM*
CCOC(=O)Cn1c(=NC(=O)c2cccs2)sc2cc(C(=O)OC)ccc21,72*,-8%,44*,21%
OCc1ccnc2c(O)cccc12,21,14µM*,4,-12%
Cc1ccc(NC(=O)CSc2ncccn2)cc1F,64*,0%,46*,43%
Cc1ccc(NC(=O)c2nc(S(C)(=O)=O)ncc2N(Cc2ccc(C(C)(C)C)cc2)Cc2ccco2)cc1C,.,-5%,.,-11%
SMILES,Shiga inhibitor,Sm TGR inh,Cycloheximide cs,FMDV inh
COc1ccc(-c2noc(C3CCCN(C(=O)c4cccc(C)c4)C3)n2)cc1 (stereo not given),.,-1%,-3,?
CCCN(Cc1cccs1)C(=O)Nc1ccc(F)c(Cl)c1,.,1%,.,7%
CC(C)COc1ccc(-c2cc(C(=O)NN)[nH]n2)cc1,86,-6%,27*,25%
O=C(O)c1ccc(N/N=C/c2ccncc2)cc1,35*,4%,25*,31%
Cc1ccc(Cl)cc1N(C)C(=O)c1cc2c(Cl)nc3ccccc3c2s1,.,19%,.,-3%
CCOC(=O)C1(Cc2ccccc2C)CCCN(C(=O)c2ccccn2)C1 (stereo not given),71*,?,40*,26%
NC(=O)CSc1nc2c(c(=O)n1-c1ccccc1)C1(CCCCC1)Cc1ccccc1-2,-7,-1%,1,20µM*
Cn1c(=O)n(C)c2cc(NS(=O)(=O)c3ccc(F)cc3)c(NCc3ccccc3)cc21,.,-21%,.,48%
COc1ccc(NC(=O)c2cc3c(s2)CCC(C)C3)cc1S(=O)(=O)N1CCOCC1 (stereo not given),11,1%,10,28µM*
Cc1nc(N)sc1-c1csc(Nc2cccc(O)c2)n1,30,?,14*,-28%
CCc1ccc(N=C2NC(=O)CC(C(=O)Nc3ccc(OC)cc3)S2)cc1 (stereo not given),.,-1%,.,-11%
NNc1nc2c(F)cc(F)cc2s1,82*,-12%,70*,30%
CC1=NN(c2ccccc2)C(=O)C1N=Nc1ccc(C)cc1 (stereo not given),25,-6%,17,.
Cc1cccc(CCNC(=O)c2ccc3c(c2)nc2n3CCCCC2)c1,.,-5%,.,-17%
CCc1ccc(C(=O)CC2(O)C(=O)N(CN3CCOCC3)c3ccccc32)cc1 (stereo not given),30,2%,19*,27%
CCOc1ccc(NC(=O)Cn2c(=O)n(CC(=O)NCCc3ccccc3)c(=O)c3sccc32)cc1,.,-4%,.,-17%
Cc1ccc(NC(=O)C2Cc3ccccc3CN2C(=O)c2ccccc2)cc1Cl (stereo not given),3,-23%,18*,-28%
Cc1ccc(NC(=O)CSc2nc3ccccc3nc2Cc2ccccc2F)cc1F,.,-7%,.,-3%
Nc1nc(-c2cccs2)cs1,69,-1%,34*,.
Clc1ccc(C2Nc3cccc4cccc(c34)N2)cc1Cl,.,14µM*,6,9%
O=C(Nc1ccc(Cl)cc1F)c1cc(S(=O)(=O)NC2CCCCCC2)ccc1F,.,18%,.,27%
NC1=NC(=Nc2ccccc2)c2ccccc21,40,-29%,0,?
COc1ccc(CN2CCOc3c(cc(-c4cccc(OC)n4)cc3OC)C2)c(O)c1,.,.,.,-2%
CCOC(=O)c1ccc(N2C(=O)c3n[nH]c(C)c3C2c2ccccc2OC)cc1 (stereo not given),.,-3%,.,0%
COCC1CCCN(C(=O)c2ccc3oc(CCCc4ccccc4)nc3c2)C1 (stereo not given),12,28µM*,2,0%
SMILES,Shiga inhibitor,Sm TGR inh,Cycloheximide cs,FMDV inh
O=C(NC(=S)Nc1ccc(N2CCOCC2)c(Cl)c1)c1cccs1,60*,.,30*,2%
CCOC(=O)c1c(C)nc2ccccc2c1C,15,-2%,25*,-1%
CC1N(C)c2cc(NC(=O)c3ccco3)c(P(=O)(Nc3ccc([N+](=O)[O-])cc3)N3CCOCC3)cc2C1(C)C (stereo not given),56*,0%,24,-8%
O=C(NN=C1CCCCCC1)c1ccc2c(c1)OCO2,38,0%[57.1 µM],38*,16%
Oc1ccc(COc2cccc3ccccc23)c2cccnc12,.,8.9µM*,.,.
CCc1nc2c(OCc3ccc(C(=O)OC)cc3)cccn2c1N(C)C(=O)CC(C)C,.,.,.,-9%
CCCC(=O)Nc1ccc(NC(=O)c2cc3ccccc3o2)c(OC)c1,.,0%,38*,16%
Cc1ccc(C)c(NC(=O)/C(C#N)=C/c2cn(CC(=O)NCc3ccco3)c3ccccc23)c1,-13,-4%,-3,-8%
Cc1nc(-c2ccc(Cl)cc2)sc1CCNC(=O)c1ccco1,.,-6%,.,13%
